Bioassay records from PubChem BioAssay.
This is a sample that favours compounds with a hit; in the whole collection about 2% have one here.
KDM4E inh – inhibitors of human JMJD2E histone demethylase | B2RXH2 | JMJD2E catalytic domain, FDH-coupled NADH fluorescence (FDH is formaldehyde dehydrogenase) | Potency, µM (series often up to 57.1 µM), hits mostly inhibitors | 230,000 tested, 1.6% active | AID 2147; active means well fitted inhibition curve with a large enough effect, not every such curve was filed as active; inconclusive means small, poorly fitted or top-dose-only effect, or another doubt; inactive means no such curve, though single readings can be large or run the other way; further: nearly all actives have a fitted effect of over 50% in size
Coupling enz – counter-screen for Giardia aldolase inhibitors: coupling enzyme system. coupling enzyme system counterscreen, AmpLite Red fluorescence. activity change, negative = inhibition, % at 58.2 µM, hits read low. 290,000 tested, 0.67% active. AID 2472; in the data active means activity change below about -30%
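Fluorescence at 525 nm excitation and 598 nm emission measured inhibition of the coupled detection system without aldolase. Compounds (at 57.5 uM final) were preincubated 10 min at room temperature with coupling enzyme reagent before a 20 min substrate/AmpLite Red step.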
HTT cytoprotect – cytoprotection in Huntington HTT-Q103 PC12 cell model. Potency, µM (highest dose often 56.4 µM), usual class: activators. PC12 HTT-Q103 induced, cytoprotection, ATP luminescence, 40 h. 230,000 tested, 0.14% active. AID 1471; active means well fitted curve in the direction sought with a large enough effect; inconclusive means small, poorly fitted or top-dose-only effect, or another doubt; inactive means no such curve, though single readings can be large; an effect the other way counts as inactive or inconclusive; further: nearly all actives have a fitted effect of over 45% in size
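Stable PC12 Q103-GFP cells in serum-supplemented, phenol red-free DMEM; induction by tebufenozide at 100 nM final; compound dose series; cell viability quantified luminescently from ATP.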
TRb SRC2 PPI – inhibitors of human thyroid hormone receptor beta-SRC2 interaction | P10828 | TRbeta-SRC2 peptide binding, fluorescence polarization; receptor liganded with 1 µM T3 | Potency, µM (titrated, usually from 106 µM), actives largely listed as inhibitors | 280,000 tested, 0.065% active | AID 1469; active means well fitted curve in the direction sought with a large enough effect; inconclusive means small, poorly fitted or top-dose-only effect, or another doubt; inactive means no such curve, though single readings can be large; an effect the other way counts as inactive or inconclusive; further: nearly all actives have a fitted effect of over 50% in size
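Compounds were added to 0.6 uM TRb ligand-binding domain and 20 nM Texas Red-labeled SRC2 peptide in Tris buffer containing 1 uM T3, incubated 5 hr at ambient temperature, then read by fluorescence polarization.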
TR SRC2 fluor cs – counter-screen for TRb-SRC2 inhibitors: fluorescence interference. Potency, µM (doses to about 106 µM). TRb/SRC2 Texas Red total fluorescence interference. 280,000 tested, 0.29% active; active means well fitted curve in either direction with a large enough effect; inconclusive means small, poorly fitted or top-dose-only effect
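Human TRβ ligand-binding domain (0.6 uM) and Texas Red SRC2 peptide (20 nM) in Tris buffer with 1 uM T3 and 5% DMSO were incubated with pinned compound for 5 hr at ambient temperature. Total fluorescence was computed as S + 2P (555/632 nm).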
HttQ103 aggreg – reduces HttQ103-GFP aggregates in PC12 cells; PC12 HttQ103-GFP aggregates, Acumen cytometry, 40 h; Potency, µM (top dose mostly 46.1 µM), most hits filed as inhibitors; 220,000 tested, 1.1% active; AID 1688; active means well fitted curve in the direction sought with a large enough effect; inconclusive means small, poorly fitted or top-dose-only effect, or another doubt; inactive means no such curve, though single readings can be large; an effect the other way counts as inactive or inconclusive; further: nearly all actives have a fitted effect of over 60% in size
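Aggregates are detected as GFP objects 1–25 µm with signal 6 STDEV over background in lysates of induced PC12 cells. These carry Huntingtin exon 1 with 103 glutamines fused to GFP under an ecdysone promoter; compounds titrated.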
CASP1 redox cat – inhibits human caspase-1 in catalase buffer, redox counter-screen | Potency, µM (top dose mostly 57.5 µM), hits mostly inhibitors | 30 tested, under 10 active | AID 888 | caspase-1 Ac-WEHD-AFC fluorescence rate, catalase buffer | shares compounds with Coupling enz
Casp1 confirm – confirmation of allosteric or competitive inhibitors of human caspase-1; shares compounds with Coupling enz; purified caspase-1, fluorogenic substrate cleavage; Potency, µM (series often up to 57.5 µM), hits mostly inhibitors; 60 tested, 20% active; AID 896
CASP7 inh CRC – blocks human caspase-7 activity in concentration-response; shares compounds with Coupling enz; 60 tested, under 10 active; Potency, µM (series often up to 57.5 µM), usual class: inhibitors; recombinant caspase-7, fluorogenic substrate cleavage; active means well fitted inhibition curve with a large enough effect in the main read-out, with a control signal flat, not every such curve was filed as active; inconclusive means small, poorly fitted or top-dose-only effect, or a change in a side signal; inactive means no such curve, though single readings can be large or run the other way
CASP7 redox cys – inhibits caspase-7 in cysteine buffer, redox counter-screen | shares compounds with Coupling enz | caspase-7 enzyme with cysteine, fluorogenic substrate, redox counterscreen | Potency, µM (titrated, usually from 57.5 µM), hits mostly inhibitors | 60 tested, under 10 active | AID 908
Casp7 catalase – counter-screen for redox active caspase-7 inhibitors: catalase buffer | Potency, µM (titrated, usually from 57.5 µM), most hits filed as inhibitors | AID 909 | 30 tested, under 10 active | shares compounds with Coupling enz | Caspase-7 Ac-DEVD-AFC fluorescence rate, catalase buffer
Casp1 cysteine – inhibits caspase-1 in cysteine buffer, redox counter-screen; Potency, µM (series often up to 57.5 µM), most hits filed as inhibitors; recombinant caspase-1, fluorogenic substrate, cysteine buffer; shares compounds with Coupling enz; 60 tested, under 10 active
Each line names hits and unclear results; the compound was inactive in the other large screens (follow-up assays come after a bar, where shown); ! = not active in a repeat; [ ] = another dose, or the depositor's remark. Unless noted, the call rests on the fitted dose curve; in most records, active means well fitted inhibition curve with a large enough effect in the main read-out, with a control signal flat; inconclusive means small, poorly fitted or top-dose-only effect, or a change in a side signal; inactive means no such curve, though single readings can be large or run the other way.

Brc1ccc(Oc2ccccc2)cc1	none (no result: KDM4E inh, Coupling enz, HTT cytoprotect, HttQ103 aggreg)
Fc1ccccc1N1CCN(Cc2c(F)cccc2F)CC1	KDM4E inh 20µM
COC[C@H]1OC(=O)c2coc3c2[C@@]1(C)C1=C(C3=O)C2CCC(=O)[C@@]2(C)C[C@H]1OC(C)=O (stereo partly drawn)	TRb SRC2 PPI 35µM, TR SRC2 fluor cs 45µM![fluorescent] (no result: HttQ103 aggreg)
N#Cc1cc(I)c(O)c(I)c1	none (no result: KDM4E inh, Coupling enz, HTT cytoprotect, HttQ103 aggreg)
CC(C)C(=O)OCC(C)(C)C(OC(=O)C(C)C)C(C)C (stereo not drawn)	none (no result: KDM4E inh, Coupling enz, HTT cytoprotect, HttQ103 aggreg)
COC[C@H]1OC(=O)c2coc3c2[C@@]1(C)C1=C(C3=O)[C@H]2CCC(=O)[C@@]2(C)C[C@H]1OC(C)=O	KDM4E inh 11µM (no result: HttQ103 aggreg)
Cn1ncnc2c(=O)n(C)c(=O)nc1-2	KDM4E inh 4µM, Coupling enz -94, TRb SRC2 PPI inconclusive, HttQ103 aggreg 5µM | CASP1 redox cat 1.1µM | Casp1 confirm 2µM | CASP7 inh CRC 4µM | CASP7 redox cys inactive | Casp7 catalase inconclusive | Casp1 cysteine inactive
COC(=O)C[C@]1(C(=O)OC)CN(C#N)N(c2ccc(Cl)cc2)C12c1ccccc1-c1ccccc12	HttQ103 aggreg 5.6µM
CS/C(C)=N/OC(=O)N(C)SN(C)C(=O)O/N=C(\C)SC	none (no result: KDM4E inh, Coupling enz, HTT cytoprotect, HttQ103 aggreg)
COc1cc2c(cc1OC)[C@H](C)NCC2	HTT cytoprotect inconclusive (no result: HttQ103 aggreg)
CCC(=O)N1N=C(c2c(O)n(CCc3ccccc3)c(=O)[nH]c2=O)CC1c1ccc(OC)c(OC)c1 (stereo not drawn)	KDM4E inh 20µM
CCCCCCCCCCCCCCC(Br)C(=O)O (stereo not drawn)	none (no result: KDM4E inh, Coupling enz, HTT cytoprotect, HttQ103 aggreg)
CCN(CC)C(=O)SCc1ccc(Cl)cc1	none (no result: KDM4E inh, Coupling enz, HTT cytoprotect, HttQ103 aggreg)
C[C@@H]1NCCc2cc(O)c(O)cc21	KDM4E inh 11µM (no result: HttQ103 aggreg)
CCC(C)c1ccc(O)cc1 (stereo not drawn)	none (no result: KDM4E inh, Coupling enz, HTT cytoprotect, HttQ103 aggreg)
C[C@]12Cc3cn4c(nc3C=C1CC[C@H]1[C@@H]2CC[C@@]2(C)[C@H]1CC[C@@]2(O)C#N)nc1ccccc14	none (no result: KDM4E inh, Coupling enz, TRb SRC2 PPI, TR SRC2 fluor cs, HttQ103 aggreg) | Casp1 confirm inconclusive | CASP7 inh CRC inconclusive | CASP7 redox cys inconclusive | Casp1 cysteine inconclusive
O=C(NC(=O)c1c(F)cccc1F)Nc1cc(Cl)c(OC(F)(F)C(F)C(F)(F)F)c(Cl)c1F (stereo not drawn)	none (no result: KDM4E inh, Coupling enz, HTT cytoprotect, HttQ103 aggreg)
COc1cc2c(cc1O)-c1c(O)c(OC)cc3c1[C@H](C2)N(C)CC3	KDM4E inh inconclusive (no result: HttQ103 aggreg) | Casp1 confirm inactive | CASP7 inh CRC inactive | CASP7 redox cys inactive | Casp1 cysteine inactive
CCOC1Oc2ccc(OS(C)(=O)=O)cc2C1(C)C (stereo not drawn)	none (no result: KDM4E inh, Coupling enz, HTT cytoprotect, HttQ103 aggreg)
C[C@]12Cc3cn4c(nc3C=C1CCC1C2CC[C@@]2(C)[C@H]1CC[C@@]2(O)C#N)nc1ccccc14 (stereo partly drawn)	TR SRC2 fluor cs inconclusive (no result: Coupling enz, HTT cytoprotect, HttQ103 aggreg)
CSC1=N[C@@](C)(c2ccccc2)C(=O)N1Nc1ccccc1	none (no result: KDM4E inh, Coupling enz, HTT cytoprotect, HttQ103 aggreg)
ClC1=C(Cl)C(Cl)(C2(Cl)C(Cl)=C(Cl)C(Cl)=C2Cl)C(Cl)=C1Cl	TRb SRC2 PPI inconclusive, TR SRC2 fluor cs 32µM[quencher] (no result: KDM4E inh, HTT cytoprotect, HttQ103 aggreg)
CCOP(=S)(NC(C)C)Oc1ccccc1C(=O)OC(C)C (stereo not drawn)	none (no result: KDM4E inh, Coupling enz, HTT cytoprotect, HttQ103 aggreg)
Cc1ccc(C(=O)n2c(N)nc3ccccc32)cc1	KDM4E inh 35µM
